# Measured values reported in the supplement of paper PMC4022240.
# ± gives the standard deviation.
# T1: HaloTag-ATRX ADD domain (163-292)
# T1 chain: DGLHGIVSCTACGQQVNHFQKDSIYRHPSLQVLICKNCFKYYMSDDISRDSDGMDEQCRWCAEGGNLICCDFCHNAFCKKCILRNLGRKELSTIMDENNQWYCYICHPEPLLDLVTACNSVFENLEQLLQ
# How the values were obtained:
# Assay in all cases: peptide microarray binding signal (635 nm), min-max normalized on array (fraction of array maximum); higher = stronger binding
# [1] = target: T1, HaloTag-ATRX ADD domain (163-292)
# How it was run: (§1)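 Arrays carried histone 13-mer peptide–cellulose conjugates printed in triplicate on nitrocellulose alongside a Cy3 tracer. After overnight blocking at 4°C, they were incubated for 1 h at 4°C with biotin-labelled HaloTag reader fusions (10 nM to 1 μM) plus streptavidin-Alexa Fluor 647, or with rabbit histone antibodies (1:10,000 to 1:2,000) plus anti-rabbit Alexa 647. Scanning on an Axon GenePix 4000B used 635 nm for signal and 532 nm for misprints. The binding signal reported is each triplicate's mean spot intensity after per-library min-max scaling.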
# [2] = target: HaloTag-ING2 PHD (mouse Ing2 200-280)
# How it was run: as §1
# [3] = target: anti-H3K4me3 antibody ab8580
# How it was run: as §1
# [4] = target: anti-H3K9me3 antibody ab8898
# How it was run: as §1
# [5] = peptide region: H4 38-50, peptide modifications: H4K44me3 H4R45me2a, binder concentration: 1:2,000 dilution
# [6] = peptide region: H4 38-50, peptide modifications: H4K44me3 H4R45me2a, binder concentration: 1:10,000 dilution
# [7] = peptide region: H4 53-65, peptide modifications: H4K59ac, binder concentration: 1:2,000 dilution
# [8] = peptide region: H4 53-65, peptide modifications: H4K59ac, binder concentration: 1:10,000 dilution
# [9] = peptide region: H4 38-50, peptide modifications: H4R45me2s, binder concentration: 1:2,000 dilution
# [10] = peptide region: H4 38-50, peptide modifications: H4R45me2s, binder concentration: 1:10,000 dilution
# [11] = peptide region: H4 38-50, peptide modifications: H4R45me1, binder concentration: 1:2,000 dilution
# [12] = peptide region: H4 38-50, peptide modifications: H4R45me1, binder concentration: 1:10,000 dilution
# [13] = peptide region: H4 38-50, peptide modifications: H4R45me2a, binder concentration: 1:2,000 dilution
# [14] = peptide region: H4 38-50, peptide modifications: H4R45me2a, binder concentration: 1:10,000 dilution
# [15] = peptide region: H4 38-50, peptide modifications: H4R45cit, binder concentration: 1:2,000 dilution
# [16] = peptide region: H4 38-50, peptide modifications: H4R45cit, binder concentration: 1:10,000 dilution
# [17] = peptide region: H4 53-65, binder concentration: 1:2,000 dilution
# [18] = peptide region: H4 53-65, binder concentration: 1:10,000 dilution
# [19] = peptide region: H4 38-50, peptide modifications: H4K44me3 H4R45me2s, binder concentration: 1:2,000 dilution
# [20] = peptide region: H4 38-50, peptide modifications: H4K44me3 H4R45me2s, binder concentration: 1:10,000 dilution
# [21] = peptide region: H4 38-50, peptide modifications: H4K44me2 H4R45me2a, binder concentration: 1:2,000 dilution
# [22] = peptide region: H4 38-50, peptide modifications: H4K44me2 H4R45me2a, binder concentration: 1:10,000 dilution
# [23] = peptide region: H4 53-65, peptide modifications: H4K59me1, binder concentration: 1:2,000 dilution
# [24] = peptide region: H4 53-65, peptide modifications: H4K59me1, binder concentration: 1:10,000 dilution
binder,measurement,setting,value
ARRGGVKRISGLI [H4 38-50 A R R G G V Kme3 Rme2a I S G L I],peptide microarray binding signal,"[1]; peptide region: H4 38-50, peptide modifications: H4K44me3 H4R45me2a, binder concentration: 50 nM",0.00524 ± 0.00017
same,peptide microarray binding signal,"[1]; peptide region: H4 38-50, peptide modifications: H4K44me3 H4R45me2a, binder concentration: 500 nM",0.00852 ± 0.00069
same,peptide microarray binding signal,"[2]; peptide region: H4 38-50, peptide modifications: H4K44me3 H4R45me2a, binder concentration: 10 nM",0.0304 ± 0.0024
same,peptide microarray binding signal,"[2]; peptide region: H4 38-50, peptide modifications: H4K44me3 H4R45me2a, binder concentration: 100 nM",0.0612 ± 0.0075
same,peptide microarray binding signal,[3]; [5],0.0239 ± 0.0068
same,peptide microarray binding signal,[3]; [6],0.016 ± 0.00029
same,peptide microarray binding signal,[4]; [5],0.0197 ± 0.0016
same,peptide microarray binding signal,[4]; [6],0.009686 ± 5.3e-05
ETRGVLKVFLENV [H4 53-65 E T R G V L Kac V F L E N V],peptide microarray binding signal,"[1]; peptide region: H4 53-65, peptide modifications: H4K59ac, binder concentration: 50 nM",0.00241 ± 3.2e-05
same,peptide microarray binding signal,"[1]; peptide region: H4 53-65, peptide modifications: H4K59ac, binder concentration: 500 nM",0.00333 ± 0.00022
same,peptide microarray binding signal,"[2]; peptide region: H4 53-65, peptide modifications: H4K59ac, binder concentration: 10 nM",0.00997 ± 0.0024
same,peptide microarray binding signal,"[2]; peptide region: H4 53-65, peptide modifications: H4K59ac, binder concentration: 100 nM",0.00425 ± 0.00013
same,peptide microarray binding signal,[3]; [7],0.00104 ± 4.9e-05
same,peptide microarray binding signal,[3]; [8],0.00143 ± 4.8e-05
same,peptide microarray binding signal,[4]; [7],0.000529 ± 1.3e-05
same,peptide microarray binding signal,[4]; [8],0.00104 ± 2.1e-05
ARRGGVKRISGLI [H4 38-50 A R R G G V K Rme2s I S G L I],peptide microarray binding signal,"[1]; peptide region: H4 38-50, peptide modifications: H4R45me2s, binder concentration: 50 nM",0.0042 ± 0.00012
same,peptide microarray binding signal,"[1]; peptide region: H4 38-50, peptide modifications: H4R45me2s, binder concentration: 500 nM",0.00971 ± 0.0016
same,peptide microarray binding signal,"[2]; peptide region: H4 38-50, peptide modifications: H4R45me2s, binder concentration: 10 nM",0.0212 ± 0.0027
same,peptide microarray binding signal,"[2]; peptide region: H4 38-50, peptide modifications: H4R45me2s, binder concentration: 100 nM",0.0349 ± 0.0095
same,peptide microarray binding signal,[3]; [9],0.00542 ± 0.0019
same,peptide microarray binding signal,[3]; [10],0.00702 ± 0.0012
same,peptide microarray binding signal,[4]; [9],0.00222 ± 0.0001
same,peptide microarray binding signal,[4]; [10],0.00173 ± 4.4e-05
ARRGGVKRISGLI [H4 38-50 A R R G G V K Rme I S G L I],peptide microarray binding signal,"[1]; peptide region: H4 38-50, peptide modifications: H4R45me1, binder concentration: 50 nM",0.00486 ± 6.2e-05
same,peptide microarray binding signal,"[1]; peptide region: H4 38-50, peptide modifications: H4R45me1, binder concentration: 500 nM",0.0107 ± 0.00046
same,peptide microarray binding signal,"[2]; peptide region: H4 38-50, peptide modifications: H4R45me1, binder concentration: 10 nM",0.01247 ± 0.00012
same,peptide microarray binding signal,"[2]; peptide region: H4 38-50, peptide modifications: H4R45me1, binder concentration: 100 nM",0.0215 ± 0.0011
same,peptide microarray binding signal,[3]; [11],0.00306 ± 5.9e-05
same,peptide microarray binding signal,[3]; [12],0.00508 ± 7.3e-05
same,peptide microarray binding signal,[4]; [11],0.0021 ± 4.5e-05
same,peptide microarray binding signal,[4]; [12],0.0019 ± 3.6e-05
ARRGGVKRISGLI [H4 38-50 A R R G G V K Rme2a I S G L I],peptide microarray binding signal,"[1]; peptide region: H4 38-50, peptide modifications: H4R45me2a, binder concentration: 50 nM",0.00589 ± 0.00093
same,peptide microarray binding signal,"[1]; peptide region: H4 38-50, peptide modifications: H4R45me2a, binder concentration: 500 nM",0.0275 ± 0.023
same,peptide microarray binding signal,"[2]; peptide region: H4 38-50, peptide modifications: H4R45me2a, binder concentration: 10 nM",0.0152 ± 0.0026
same,peptide microarray binding signal,"[2]; peptide region: H4 38-50, peptide modifications: H4R45me2a, binder concentration: 100 nM",0.024 ± 0.0022
same,peptide microarray binding signal,[3]; [13],0.00185 ± 3.4e-05
same,peptide microarray binding signal,[3]; [14],0.00468 ± 0.0014
same,peptide microarray binding signal,[4]; [13],0.00134 ± 0.00014
same,peptide microarray binding signal,[4]; [14],0.00144 ± 7.5e-05
ARRGGVKRISGLI [H4 38-50 A R R G G V K Rcit I S G L I],peptide microarray binding signal,"[1]; peptide region: H4 38-50, peptide modifications: H4R45cit, binder concentration: 50 nM",0.00395 ± 6.8e-05
same,peptide microarray binding signal,"[1]; peptide region: H4 38-50, peptide modifications: H4R45cit, binder concentration: 500 nM",0.00619 ± 7.4e-05
same,peptide microarray binding signal,"[2]; peptide region: H4 38-50, peptide modifications: H4R45cit, binder concentration: 10 nM",0.00561 ± 4.7e-05
same,peptide microarray binding signal,"[2]; peptide region: H4 38-50, peptide modifications: H4R45cit, binder concentration: 100 nM",0.0163 ± 0.003
same,peptide microarray binding signal,[3]; [15],0.012 ± 0.0055
same,peptide microarray binding signal,[3]; [16],0.00976 ± 0.00034
same,peptide microarray binding signal,[4]; [15],0.00521 ± 0.00036
same,peptide microarray binding signal,[4]; [16],0.00271 ± 7.1e-05
ETRGVLKVFLENV [H4 53-65 E T R G V L K V F L E N V],peptide microarray binding signal,"[1]; peptide region: H4 53-65, binder concentration: 50 nM",0.00282 ± 3.2e-05
same,peptide microarray binding signal,"[1]; peptide region: H4 53-65, binder concentration: 500 nM",0.003334 ± 2.5e-05
same,peptide microarray binding signal,"[2]; peptide region: H4 53-65, binder concentration: 10 nM",0.00639 ± 0.00028
same,peptide microarray binding signal,"[2]; peptide region: H4 53-65, binder concentration: 100 nM",0.00461 ± 7.6e-05
same,peptide microarray binding signal,[3]; [17],0.00121 ± 3.5e-05
same,peptide microarray binding signal,[3]; [18],0.00188 ± 3.5e-05
same,peptide microarray binding signal,[4]; [17],0.00068 ± 1e-05
same,peptide microarray binding signal,[4]; [18],0.001211 ± 1.2e-05
ARRGGVKRISGLI [H4 38-50 A R R G G V Kme3 Rme2s I S G L I],peptide microarray binding signal,"[1]; peptide region: H4 38-50, peptide modifications: H4K44me3 H4R45me2s, binder concentration: 50 nM",0.00533 ± 8.8e-05
same,peptide microarray binding signal,"[1]; peptide region: H4 38-50, peptide modifications: H4K44me3 H4R45me2s, binder concentration: 500 nM",0.0131 ± 0.0006
same,peptide microarray binding signal,"[2]; peptide region: H4 38-50, peptide modifications: H4K44me3 H4R45me2s, binder concentration: 10 nM",0.0355 ± 0.0027
same,peptide microarray binding signal,"[2]; peptide region: H4 38-50, peptide modifications: H4K44me3 H4R45me2s, binder concentration: 100 nM",0.0541 ± 0.0061
same,peptide microarray binding signal,[3]; [19],0.0265 ± 0.0032
same,peptide microarray binding signal,[3]; [20],0.0193 ± 0.0017
same,peptide microarray binding signal,[4]; [19],0.0291 ± 0.0028
same,peptide microarray binding signal,[4]; [20],0.0206 ± 0.0014
ARRGGVKRISGLI [H4 38-50 A R R G G V Kme2 Rme2a I S G L I],peptide microarray binding signal,"[1]; peptide region: H4 38-50, peptide modifications: H4K44me2 H4R45me2a, binder concentration: 50 nM",0.00665 ± 0.0002
same,peptide microarray binding signal,"[1]; peptide region: H4 38-50, peptide modifications: H4K44me2 H4R45me2a, binder concentration: 500 nM",0.00881 ± 0.00022
same,peptide microarray binding signal,"[2]; peptide region: H4 38-50, peptide modifications: H4K44me2 H4R45me2a, binder concentration: 10 nM",0.00859 ± 0.00016
same,peptide microarray binding signal,"[2]; peptide region: H4 38-50, peptide modifications: H4K44me2 H4R45me2a, binder concentration: 100 nM",0.0109 ± 0.00048
same,peptide microarray binding signal,[3]; [21],0.00187 ± 6e-05
same,peptide microarray binding signal,[3]; [22],0.00371 ± 0.00016
same,peptide microarray binding signal,[4]; [21],0.00208 ± 4.3e-05
same,peptide microarray binding signal,[4]; [22],0.00265 ± 9.3e-05
ETRGVLKVFLENV [H4 53-65 E T R G V L Kme V F L E N V],peptide microarray binding signal,"[1]; peptide region: H4 53-65, peptide modifications: H4K59me1, binder concentration: 50 nM",0.00605 ± 0.00068
same,peptide microarray binding signal,"[1]; peptide region: H4 53-65, peptide modifications: H4K59me1, binder concentration: 500 nM",0.00795 ± 0.00042
same,peptide microarray binding signal,"[2]; peptide region: H4 53-65, peptide modifications: H4K59me1, binder concentration: 10 nM",0.00847 ± 0.001
same,peptide microarray binding signal,"[2]; peptide region: H4 53-65, peptide modifications: H4K59me1, binder concentration: 100 nM",0.0164 ± 0.0049
same,peptide microarray binding signal,[3]; [23],0.00213 ± 0.00025
same,peptide microarray binding signal,[3]; [24],0.00314 ± 0.00021
same,peptide microarray binding signal,[4]; [23],0.00166 ± 0.00016
same,peptide microarray binding signal,[4]; [24],0.00231 ± 8.4e-05
